# Results filed as inconclusive are left out. Calls of active or inactive are those of the source.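 How the source made its calls, unless noted: active means normalized viability below 100% at a tested concentration; inactive means the rest.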
# What was measured:
# [1] = viability loss in pontine glioma line – cell-based, SU-DIPG-XVII, MIPE5.0, CellTiter-Glo, qHTS, dose response (AID 1347060; cut-off not given, nearly all actives have AC50 up to about 26 µM;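 on AC50: cells exposed to compound for 48 hours before viability readout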); details: CellTiter-Glo ATP luminescence
# [2] = viability loss in pontine glioma line – cell-based, SU-DIPG-XIII, MIPE4.0, CellTiter-Glo, qHTS, dose response (AID 1347061; cut-off not given, nearly all actives have AC50 up to about 37 µM;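 further: cells exposed to compound for 48 hours before readout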); details: CellTiter-Glo ATP luminescence
# [3] = viability loss in pontine glioma line – cell-based, JHH-DIPG-1, MIPE4.0, CellTiter-Glo, qHTS, dose response (AID 1347062; cut-off not given, nearly all actives have AC50 up to about 27 µM;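 on AC50: cells exposed to compound for two days before readout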); details: JHH-DIPG-1 viability, CellTiter-Glo ATP luminescence
# [4] = viability loss in pontine glioma line – cell-based, SU-DIPG-IV, MIPE4.0, CellTiter-Glo, qHTS, dose response (AID 1347063; cut-off not given, nearly all actives have AC50 up to about 30 µM;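 further: compound exposure lasted 48 hours before the viability readout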); details: CellTiter-Glo ATP luminescence
# [5] = viability loss in pontine glioma line – cell-based, SU-DIPG-XIII, MIPE5.0, CellTiter-Glo, qHTS, dose response (AID 1347064; cut-off not given, nearly all actives have AC50 up to about 23 µM;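 on AC50: cells exposed to compound for 48 hours before the viability read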); details: CellTiter-Glo ATP luminescence
# [6] = viability loss in pontine glioma line – cell-based, SU-DIPG-XXV, MIPE5.0, CellTiter-Glo, qHTS, dose response (AID 1347065; cut-off not given, nearly all actives have AC50 up to about 26 µM;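 further: cells exposed to compound for 48 hours before ATP readout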); details: CellTiter-Glo ATP luminescence
# [7] = growth inhibition of DIPG cells – cell-based, MIPE4.0 library, CellTiter-Glo luminescence, qHTS (AID 1347066; cut-off not given, nearly all actives have AC50 up to about 30 µM;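 further: cells exposed to compound for 48 hours before readout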); details: SU-DIPG-VI viability, CellTiter-Glo ATP luminescence
# [8] = growth inhibition of DIPG cells – cell-based, MIPE5.0 library, qHTS (AID 1347068; cut-off not given, nearly all actives have IC50 up to about 30 µM); details: SU-DIPG-XXV viability
# [9] = JHH-DIPG-1 glioma cell viability, MIPE5.0 library, CellTiter-Glo luminescence, qHTS (AID 1347067; cut-off not given, nearly all actives have AC50 up to about 26 µM;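 further: cells exposed to compound for 48 hours before readout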); details: JHH-DIPG-1 glioma viability, CellTiter-Glo ATP luminescence
# [10] = viability loss with induced miR-34 in A549 – imaging, A549 dox-inducible miR-34, nuclei and caspase counts, primary screen (AID 1347080;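 active means compounds whose cell count with miR-34 switched on is under 0.7 times the count with it off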); details: A549 miR-34 inducible, Hoechst nuclei count, 48 h
# [11] = MELAS cybrid and Rieske KO viability enhancers – cell-based, MELAS cybrids, Rieske KO mouse fibroblasts, CellTiter-Glo, primary screen (AID 1508586;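 active means mean z-score across replicates of 1.96 or higher in either the MELAS or the Rieske mutant cell line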;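 further: z relative to plate mean and SD of compound and empty wells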); details: low glucose
# [12] = compounds altering HSF1 focus formation in cells – imaging, Selleck Cancer Library (AID 1347162; in the data active means plate-normalised HSF1 focus index below about 0.46); details: human cells, HSF1 nuclear foci imaging, at 10 µM; SSMD: measured here: HSF1 foci SSMD mean; cell count: measured here: cell number; plate-normalised HSF1 focus index: stronger effect = lower value
# [13] = drug combination growth inhibition, ovarian cancer – cell-based, oncology-focused library, rucaparib conditional, profiling panel (AID 1508598); details: patient-derived ovarian cancer cells, CellTiter-Glo viability, 144 h, stronger effect = lower value
# [14] = growth inhibition, single agent or in combination, cell-based, chromothripsis tumors, cisplatin or BGB combos (AID 1671449; in the data active means inhibition above about 80%;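 further: cells exposed for 96 hours; 0% = vehicle DMSO and 100% = killing by high DMSO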); details: LFS_MB_P medulloblastoma cells
# [15] = growth inhibition, single agent and combos, cell-based, chromothripsis tumors, cisplatin or BGB combos (AID 1671450; in the data active means inhibition above about 80%;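 further: cells exposed to compound for four days; 0% = vehicle DMSO and 100% = cell killing by high DMSO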); details: HDN33 neuroblastoma cells, stronger effect = higher value
# [16] = growth inhibition, single agents and combos, ICB984, cell-based, cisplatin or BGB combos, synergistic combos for chromothripsis tumors (AID 1671451; call rule not given here;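 further: cells exposed for 96 hours before readout; 0% = vehicle DMSO and 100% = killing by high DMSO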); details: ICB984 medulloblastoma cells, drug combinations, stronger effect = higher value
# [17] = growth inhibition, single agents and combos, HTB85, cell-based, BGB or cisplatin IC20 combos, synergistic combos for chromothripsis tumors (AID 1671453; in the data active means inhibition above about 80%;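 further: cells exposed for 96 hours before readout; 0% = vehicle DMSO and 100% = high DMSO killing control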); details: HTB85 osteosarcoma cells, drug combinations, stronger effect = higher value
# [18] = growth inhibition, MDA-MB-436, cell-based, BGB or cisplatin combos, synergistic combos for chromothripsis tumors (AID 1671458; call rule not given here;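 further: cells exposed for 96 hours; 0% = vehicle DMSO and 100% = killing by high DMSO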); details: MDA-MB-436 breast carcinoma growth inhibition, drug combinations, stronger effect = higher value
# [19] = BT084 cell growth, single and combined drugs, ICGC_MB145, cisplatin and BGB IC40 combos (AID 1671461; in the data active means inhibition above about 80%;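 further: cells exposed to drugs for 96 hours; 0% = vehicle DMSO and 100% = high DMSO full killing control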); details: BT084 medulloblastoma cells, drug combinations, stronger effect = higher value
# [20] = RCMB18 cell growth, single agent and combined, cisplatin and BGB IC40 combos (AID 1671462; in the data active means inhibition above about 80%;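 further: cells exposed to compound for four days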); details: RCMB18 medulloblastoma cells, stronger effect = higher value
smiles,measurement,setting,value
CN(C)C(N)=NC(=N)N,outcome,[1],inactive
same,outcome,[2],inactive
same,outcome,[3],inactive
same,outcome,[4],inactive
same,outcome,[5],inactive
same,outcome,[6],inactive
same,outcome,[7],inactive
same,outcome,[8],inactive
CCNC(=O)c1cc2c(-c3cc(OCCN4CCCC4)c(Cl)cc3Cl)nc(N)nc2s1,AC50,[1],1020 nM (active)
same,AC50,[2],6620 nM (active)
same,AC50,[3],935 nM (active)
same,AC50,[4],2350 nM (active)
same,AC50,[5],2290 nM (active)
same,AC50,[6],1620 nM (active)
same,AC50,[9],1820 nM (active)
COc1ccc(C2(C#N)CCC(C(=O)O)CC2)cc1OC1CCCC1 (configuration not stated),outcome,[1],inactive
same,outcome,[2],inactive
same,outcome,[3],inactive
same,outcome,[4],inactive
same,outcome,[5],inactive
same,outcome,[6],inactive
same,outcome,[7],inactive
same,fold change,"[10]; stronger effect = lower value, cell number ratio, induced over uninduced",0.931 (inactive)
same,fold change,[10]; measured here: relative caspase fold change +Dox/-Dox,0.847
same,cell count,"[10]; measured here: total cells with miR-34 induction, stronger effect = lower value",7550
same,cell count,[10]; measured here: total cells without miR-34 induction,8110
same,z-score,"[11]; MELAS cybrid survival, CellTiter-Glo 48 h, stronger effect = higher value",-0.364 (inactive)
same,z-score,"[11]; Rieske KO mouse fibroblast survival, CellTiter-Glo 72 h",0.0886
O=C(/C=C/c1cccc(S(=O)(=O)Nc2ccccc2)c1)NO,AC50,[1],2090 nM (active)
same,AC50,[2],15200 nM (active)
same,AC50,[3],7620 nM (active)
same,AC50,[4],3400 nM (active)
same,AC50,[5],661 nM (active)
same,AC50,[6],742 nM (active)
same,AC50,[7],3820 nM (active)
same,AC50,[9],742 nM (active)
same,SSMD,[12],-3.23
same,cell count,[12],7740
same,plate-normalised HSF1 focus index,[12],0.885 (inactive)
same,viability,"[13]; at 0.000305 µM, OCI-C5x cells, with rucaparib 10 µM, 100% = cells with rucaparib alone",104% (inactive)
same,viability,"[13]; at 0.000305 µM, OCI-C5x cells, without rucaparib",114% (inactive)
same,viability,"[13]; at 0.000305 µM, OCI-P5x cells, with rucaparib 20 µM, 100% = cells with rucaparib alone",106% (inactive)
same,viability,"[13]; at 0.000305 µM, OCI-P5x cells, without rucaparib",94% (active)
same,viability,"[13]; at 0.00122 µM, OCI-C5x cells, with rucaparib 10 µM, 100% = cells with rucaparib alone",98.8% (active)
same,viability,"[13]; at 0.00122 µM, OCI-C5x cells, without rucaparib",117% (inactive)
same,viability,"[13]; at 0.00122 µM, OCI-P5x cells, with rucaparib 20 µM, 100% = cells with rucaparib alone",113% (inactive)
same,viability,"[13]; at 0.00122 µM, OCI-P5x cells, without rucaparib",100% (inactive)
same,viability,"[13]; at 0.00488 µM, OCI-C5x cells, with rucaparib 10 µM, 100% = cells with rucaparib alone",114% (inactive)
same,viability,"[13]; at 0.00488 µM, OCI-C5x cells, without rucaparib",117% (inactive)
same,viability,"[13]; at 0.00488 µM, OCI-P5x cells, with rucaparib 20 µM, 100% = cells with rucaparib alone",101% (inactive)
same,viability,"[13]; at 0.00488 µM, OCI-P5x cells, without rucaparib",95% (active)
same,viability,"[13]; at 0.0195 µM, OCI-C5x cells, with rucaparib 10 µM, 100% = cells with rucaparib alone",104% (inactive)
same,viability,"[13]; at 0.0195 µM, OCI-C5x cells, without rucaparib",119% (inactive)
same,viability,"[13]; at 0.0195 µM, OCI-P5x cells, with rucaparib 20 µM, 100% = cells with rucaparib alone",90.8% (active)
same,viability,"[13]; at 0.0195 µM, OCI-P5x cells, without rucaparib",88.4% (active)
same,viability,"[13]; at 0.0781 µM, OCI-C5x cells, with rucaparib 10 µM, 100% = cells with rucaparib alone",97.6% (active)
same,viability,"[13]; at 0.0781 µM, OCI-C5x cells, without rucaparib",112% (inactive)
same,viability,"[13]; at 0.0781 µM, OCI-P5x cells, with rucaparib 20 µM, 100% = cells with rucaparib alone",77.4% (active)
same,viability,"[13]; at 0.0781 µM, OCI-P5x cells, without rucaparib",75.3% (active)
same,viability,"[13]; at 0.313 µM, OCI-C5x cells, with rucaparib 10 µM, 100% = cells with rucaparib alone",77% (active)
same,viability,"[13]; at 0.313 µM, OCI-C5x cells, without rucaparib",75.9% (active)
same,viability,"[13]; at 0.313 µM, OCI-P5x cells, with rucaparib 20 µM, 100% = cells with rucaparib alone",43.7% (active)
same,viability,"[13]; at 0.313 µM, OCI-P5x cells, without rucaparib",63.5% (active)
same,viability,"[13]; at 1.25 µM, OCI-C5x cells, with rucaparib 10 µM, 100% = cells with rucaparib alone",12.7% (active)
same,viability,"[13]; at 1.25 µM, OCI-C5x cells, without rucaparib",12.1% (active)
same,viability,"[13]; at 1.25 µM, OCI-P5x cells, with rucaparib 20 µM, 100% = cells with rucaparib alone",17.8% (active)
same,viability,"[13]; at 1.25 µM, OCI-P5x cells, without rucaparib",35.8% (active)
same,viability,"[13]; at 5 µM, OCI-C5x cells, with rucaparib 10 µM, 100% = cells with rucaparib alone",5.06% (active)
same,viability,"[13]; at 5 µM, OCI-C5x cells, without rucaparib",5.35% (active)
same,viability,"[13]; at 5 µM, OCI-P5x cells, with rucaparib 20 µM, 100% = cells with rucaparib alone",2.89% (active)
same,viability,"[13]; at 5 µM, OCI-P5x cells, without rucaparib",3.18% (active)
same,inhibition,"[14]; at 0.5 µM, stronger effect = higher value",40.5% (inactive)
same,inhibition,"[14]; measured here: combination with BGB IC20, at 0.005 µM",-0.936%
same,inhibition,"[14]; measured here: combination with BGB IC40, at 0.005 µM",-11.3%
same,inhibition,"[14]; measured here: combination with BGB IC40, at 0.05 µM",-18.3%
same,inhibition,"[14]; measured here: combination with cisplatin, at 0.5 µM, stronger effect = higher value",101%
same,inhibition,"[14]; measured here: combination with cisplatin, at 5 µM, stronger effect = higher value",112%
same,inhibition,"[15]; BGB combo, at 5 µM",99.6%
same,inhibition,[15]; at 0.5 µM,28.3% (inactive)
same,inhibition,"[15]; cisplatin combo, at 5 µM",99.8%
same,inhibition,"[15]; measured here: with BGB IC20 combination, at 0.5 µM",17.9%
same,inhibition,"[15]; measured here: with cisplatin IC20 combination, at 0.5 µM",21.7%
same,inhibition,"[15]; single agent, at 5 µM",99.8%
same,inhibition,"[16]; BGB IC20 combo, at 0.005 µM",18.9%
same,inhibition,"[16]; BGB IC40 combo, at 0.005 µM",36.1%
same,inhibition,"[16]; BGB IC40 combo, at 0.05 µM",94.9%
same,inhibition,[16]; at 0.5 µM,-22.2% (inactive)
same,inhibition,"[16]; cisplatin combo, at 0.05 µM",94.8%
same,inhibition,"[16]; cisplatin combo, at 0.5 µM",-34.3%
same,inhibition,"[16]; cisplatin combo, at 5 µM",-34.9%
same,inhibition,"[16]; measured here: 5 uM single agent, at 5 µM",-35.3%
same,inhibition,[17]; at 0.5 µM,34.5% (inactive)
same,inhibition,"[17]; measured here: with BGB IC20, at 0.5 µM",8.9%
same,inhibition,"[17]; measured here: with BGB IC20, at 5 µM",99.2%
same,inhibition,"[17]; measured here: with cisplatin IC20, at 0.5 µM",49.8%
same,inhibition,"[17]; measured here: with cisplatin IC20, at 5 µM",99.8%
same,inhibition,"[17]; single agent, at 5 µM",99.7%
same,inhibition,[18]; at 0.5 µM,33.7% (inactive)
same,inhibition,"[18]; measured here: BGB combination, at 0.5 µM",25.2%
same,inhibition,"[18]; measured here: BGB combination, at 5 µM",62%
same,inhibition,"[18]; measured here: cisplatin combination, at 0.5 µM",26.3%
same,inhibition,"[18]; measured here: cisplatin combination, at 5 µM",66.1%
same,inhibition,[19]; at 0.5 µM,38.7% (inactive)
same,inhibition,"[19]; cisplatin combination, at 0.5 µM",58.9%
same,inhibition,"[19]; cisplatin combination, at 5 µM",102%
same,inhibition,"[19]; measured here: BGB IC40 combination 0.05 uM, at 0.05 µM",14.1%
same,inhibition,"[19]; single agent, at 5 µM",108%
same,inhibition,[20]; at 0.5 µM,32.4% (inactive)
same,inhibition,"[20]; cisplatin combo, at 5 µM",91.3%
same,inhibition,"[20]; measured here: BGB IC40 combination, at 0.05 µM",-15.7%
same,inhibition,"[20]; measured here: combination with cisplatin, at 0.5 µM",51.1%
same,inhibition,"[20]; single agent, at 5 µM",92.7%
